The whole screen tested about 5,500 compounds, of which about 2,000 (36%) were called active. Not shown: some 18% with an inconclusive outcome. Rule as the data show it: active = normalized growth mostly below about 0.91 (no sharp cut-off); inconclusive = no clear call, values can overlap the other calls; inactive = mostly above about 0.92. This is one part of the list.
Test: chemical genetic growth profiling, strain panel (AID 1159580);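 also: tested at 20 µM; growth read once vehicle control cultures reached saturation at 30 °C; 1 = growth at the plate median or of vehicle wells; lower values mean less growth of the strain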
Settings: growth OD

Measured: normalized growth

COc1cc(C(=O)N2CCOCC2)cc(OC)c1OC
active: S. cerevisiae deletion strains, locus YKL085W, strain MDH1 (second series), stronger effect = lower value 0.353 | S. cerevisiae deletion strains, locus YKL085W, strain MDH1, stronger effect = lower value 0.353 | S. cerevisiae deletion strains, locus YKR001C, strain vps1, stronger effect = lower value 0.127 | S. cerevisiae deletion strains, locus YLR102C, strain apc9, stronger effect = lower value 0.102 | S. cerevisiae deletion strains, locus YLR268W, strain sec22, stronger effect = lower value 0.0891 | S. cerevisiae deletion strains, locus YLR371W, strain rom2, stronger effect = lower value 0.0857 | S. cerevisiae deletion strains, locus YLR418C, strain cdc73, stronger effect = lower value 0.102 | S. cerevisiae deletion strains, locus YML032C, strain rad52, stronger effect = lower value 0.845 | S. cerevisiae deletion strains, locus YML124C, strain tub3, stronger effect = lower value 0.158 | S. cerevisiae deletion strains, locus YMR078C, strain ctf18, stronger effect = lower value 0.205 | S. cerevisiae deletion strains, locus YMR223W, strain ubp8, stronger effect = lower value 0.0851 | S. cerevisiae deletion strains, locus YNL250W, strain rad50, stronger effect = lower value 0.531 | S. cerevisiae deletion strains, locus YNL271C, strain bni1, stronger effect = lower value 0.214 | S. cerevisiae deletion strains, locus YNL298W, strain CLA4, stronger effect = lower value 0.456 | S. cerevisiae deletion strains, locus YNL307C, strain MCK1, stronger effect = lower value 0.0679 | S. cerevisiae deletion strains, locus YOL147C, strain pex11, stronger effect = lower value 0.829 | S. cerevisiae deletion strains, locus YOR136W, strain idh2, stronger effect = lower value 0.0963 | S. cerevisiae deletion strains, locus YOR184W, strain ser1, stronger effect = lower value 0.0727 | S. cerevisiae deletion strains, locus YOR316C, strain cot1, stronger effect = lower value 0.0956 | S. cerevisiae deletion strains, locus YPR119W, strain clb2, stronger effect = lower value 0.143 | S. cerevisiae deletion strains, locus YPR163C, strain tif3, stronger effect = lower value 0.0748 | S. cerevisiae deletion strains, locus YPR167C, strain met16, stronger effect = lower value 0.0923 | S. cerevisiae deletion strains, strain wtn01, stronger effect = lower value 0.0623
inactive: S. cerevisiae deletion strains, locus YJR075W, strain HOC1, stronger effect = lower value 1 | S. cerevisiae deletion strains, locus YKL009W, strain mrt4, stronger effect = lower value 0.926 | S. cerevisiae deletion strains, locus YKL068W, stronger effect = lower value 0.988 | S. cerevisiae deletion strains, locus YKL160W, strain elf1, stronger effect = lower value 1 | S. cerevisiae deletion strains, locus YKL190W, strain CNB1, stronger effect = lower value 1.01 | S. cerevisiae deletion strains, locus YKR026C, strain gcn3, stronger effect = lower value 0.975 | S. cerevisiae deletion strains, locus YKR091W, strain srl3, stronger effect = lower value 0.977 | S. cerevisiae deletion strains, locus YLL001W, strain dnm1, stronger effect = lower value 0.987 | S. cerevisiae deletion strains, locus YLL026W, stronger effect = lower value 0.984 | S. cerevisiae deletion strains, locus YLL041C, strain sdh2, stronger effect = lower value 0.981 | S. cerevisiae deletion strains, locus YLR027C, strain aat2, stronger effect = lower value 1.01 | S. cerevisiae deletion strains, locus YLR039C, strain RIC1, stronger effect = lower value 1.04 | S. cerevisiae deletion strains, locus YLR058C, strain SHM2, stronger effect = lower value 1.01 | S. cerevisiae deletion strains, locus YLR113W, strain HOG1, stronger effect = lower value 0.999 | S. cerevisiae deletion strains, locus YLR221C, strain rsa3, stronger effect = lower value 0.968 | S. cerevisiae deletion strains, locus YLR258W, strain gsy2, stronger effect = lower value 1.01 | S. cerevisiae deletion strains, locus YLR262C, strain YPT6 (second series), stronger effect = lower value 1.02 | S. cerevisiae deletion strains, locus YLR262C, strain YPT6, stronger effect = lower value 1.06 | S. cerevisiae deletion strains, locus YLR320W, strain mms22, stronger effect = lower value 0.982 | S. cerevisiae deletion strains, locus YLR330W, strain CHS5, stronger effect = lower value 1 | S. cerevisiae deletion strains, locus YLR342W, strain FKS1 (second series), stronger effect = lower value 1.06 | S. cerevisiae deletion strains, locus YLR342W, strain FKS1, stronger effect = lower value 0.967 | S. cerevisiae deletion strains, locus YLR357W, strain rsc2, stronger effect = lower value 0.998 | S. cerevisiae deletion strains, locus YLR370C, strain arc18, stronger effect = lower value 1 | S. cerevisiae deletion strains, locus YLR384C, strain iki3, stronger effect = lower value 0.984 | S. cerevisiae deletion strains, locus YML016C, strain PPZ1, stronger effect = lower value 1.01 | S. cerevisiae deletion strains, locus YML120C, strain ndi1, stronger effect = lower value 0.985 | S. cerevisiae deletion strains, locus YMR058W, strain fet3, stronger effect = lower value 0.987 | S. cerevisiae deletion strains, locus YMR125W, strain sto1, stronger effect = lower value 0.993 | S. cerevisiae deletion strains, locus YMR129W, stronger effect = lower value 0.982 | S. cerevisiae deletion strains, locus YMR205C, strain PFK2, stronger effect = lower value 0.982 | S. cerevisiae deletion strains, locus YMR231W, strain pep5, stronger effect = lower value 0.975 | S. cerevisiae deletion strains, locus YMR263W, strain SAP30, stronger effect = lower value 1 | S. cerevisiae deletion strains, locus YMR307W, strain GAS1, stronger effect = lower value 1.06 | S. cerevisiae deletion strains, locus YNL067W, strain RPL9B, stronger effect = lower value 1 | S. cerevisiae deletion strains, locus YNL071W, strain lat1, stronger effect = lower value 0.987 | S. cerevisiae deletion strains, locus YNL128W, strain TEP1, stronger effect = lower value 1 | S. cerevisiae deletion strains, locus YNL153C, strain GIM3, stronger effect = lower value 0.997 | S. cerevisiae deletion strains, locus YNL183C, strain NPR1, stronger effect = lower value 0.967 | S. cerevisiae deletion strains, locus YNL209W, strain ssb2, stronger effect = lower value 0.981 | S. cerevisiae deletion strains, locus YNL233W, strain BNI4, stronger effect = lower value 0.992 | S. cerevisiae deletion strains, locus YNL248C, strain rpa49, stronger effect = lower value 0.991 | S. cerevisiae deletion strains, locus YNL322C, strain KRE1 (second series), stronger effect = lower value 0.975 | S. cerevisiae deletion strains, locus YNL322C, strain KRE1, stronger effect = lower value 1.01 | S. cerevisiae deletion strains, locus YNR049C, strain mso1, stronger effect = lower value 0.971 | S. cerevisiae deletion strains, locus YNR052C, strain pop2, stronger effect = lower value 1.04 | S. cerevisiae deletion strains, locus YOL006C, strain TOP1, stronger effect = lower value 1.05 | S. cerevisiae deletion strains, locus YOR001W, strain rrp6, stronger effect = lower value 0.967 | S. cerevisiae deletion strains, locus YOR061W, strain CKA2, stronger effect = lower value 1.01 | S. cerevisiae deletion strains, locus YOR069W, strain VPS5, stronger effect = lower value 1.01 | S. cerevisiae deletion strains, locus YOR070C, strain gyp1, stronger effect = lower value 0.982 | S. cerevisiae deletion strains, locus YOR080W, strain dia2, stronger effect = lower value 0.979 | S. cerevisiae deletion strains, locus YOR083W, strain WHI5, stronger effect = lower value 1.01 | S. cerevisiae deletion strains, locus YOR106W, strain vam3, stronger effect = lower value 1.01 | S. cerevisiae deletion strains, locus YOR144C, strain elg1, stronger effect = lower value 1.01 | S. cerevisiae deletion strains, locus YOR231W, strain MKK1, stronger effect = lower value 1.01 | S. cerevisiae deletion strains, locus YOR265W, strain rbl2, stronger effect = lower value 1 | S. cerevisiae deletion strains, locus YOR270C, strain vph1, stronger effect = lower value 0.978 | S. cerevisiae deletion strains, locus YOR290C, strain snf2, stronger effect = lower value 1.01 | S. cerevisiae deletion strains, locus YPL051W, strain arl3, stronger effect = lower value 0.993 | S. cerevisiae deletion strains, locus YPL055C, strain LGE1, stronger effect = lower value 1 | S. cerevisiae deletion strains, locus YPL078C, strain atp4, stronger effect = lower value 0.982 | S. cerevisiae deletion strains, locus YPL106C, strain sse1, stronger effect = lower value 0.998 | S. cerevisiae deletion strains, locus YPL240C, strain hsp82, stronger effect = lower value 1 | S. cerevisiae deletion strains, locus YPL241C, strain CIN2, stronger effect = lower value 1.01 | S. cerevisiae deletion strains, locus YPL256C, strain CLN2, stronger effect = lower value 1.07 | S. cerevisiae deletion strains, locus YPR141C, strain kar3, stronger effect = lower value 1.03 | S. cerevisiae strains, strain wild type, stronger effect = lower value 1.01

From PubChem BioAssay AID1159580 (chemical genetic matrix, 2015)
